Data reported in the supplement of paper PMC11732987, “Enantioselective OTUD7B fragment discovery through chemoproteomics screening and high-throughput optimisation” (Communications Chemistry, 2025).

How the values were obtained:
Experiment in all cases: log2 ratio of Biotin-Ahx-Ub-VS probe labelling (fragment/DMSO); higher = less target engagement (more negative = stronger competition), active = hit call of the paper (q ≤ 0.05, log2 ratio ≤ -1)
Settings in all cases: compound concentration: 200 uM; treatment time: 3 h
[1] = target: T1, USP42 (UniProt Q9H9J4)
T1 sequence (whole entry): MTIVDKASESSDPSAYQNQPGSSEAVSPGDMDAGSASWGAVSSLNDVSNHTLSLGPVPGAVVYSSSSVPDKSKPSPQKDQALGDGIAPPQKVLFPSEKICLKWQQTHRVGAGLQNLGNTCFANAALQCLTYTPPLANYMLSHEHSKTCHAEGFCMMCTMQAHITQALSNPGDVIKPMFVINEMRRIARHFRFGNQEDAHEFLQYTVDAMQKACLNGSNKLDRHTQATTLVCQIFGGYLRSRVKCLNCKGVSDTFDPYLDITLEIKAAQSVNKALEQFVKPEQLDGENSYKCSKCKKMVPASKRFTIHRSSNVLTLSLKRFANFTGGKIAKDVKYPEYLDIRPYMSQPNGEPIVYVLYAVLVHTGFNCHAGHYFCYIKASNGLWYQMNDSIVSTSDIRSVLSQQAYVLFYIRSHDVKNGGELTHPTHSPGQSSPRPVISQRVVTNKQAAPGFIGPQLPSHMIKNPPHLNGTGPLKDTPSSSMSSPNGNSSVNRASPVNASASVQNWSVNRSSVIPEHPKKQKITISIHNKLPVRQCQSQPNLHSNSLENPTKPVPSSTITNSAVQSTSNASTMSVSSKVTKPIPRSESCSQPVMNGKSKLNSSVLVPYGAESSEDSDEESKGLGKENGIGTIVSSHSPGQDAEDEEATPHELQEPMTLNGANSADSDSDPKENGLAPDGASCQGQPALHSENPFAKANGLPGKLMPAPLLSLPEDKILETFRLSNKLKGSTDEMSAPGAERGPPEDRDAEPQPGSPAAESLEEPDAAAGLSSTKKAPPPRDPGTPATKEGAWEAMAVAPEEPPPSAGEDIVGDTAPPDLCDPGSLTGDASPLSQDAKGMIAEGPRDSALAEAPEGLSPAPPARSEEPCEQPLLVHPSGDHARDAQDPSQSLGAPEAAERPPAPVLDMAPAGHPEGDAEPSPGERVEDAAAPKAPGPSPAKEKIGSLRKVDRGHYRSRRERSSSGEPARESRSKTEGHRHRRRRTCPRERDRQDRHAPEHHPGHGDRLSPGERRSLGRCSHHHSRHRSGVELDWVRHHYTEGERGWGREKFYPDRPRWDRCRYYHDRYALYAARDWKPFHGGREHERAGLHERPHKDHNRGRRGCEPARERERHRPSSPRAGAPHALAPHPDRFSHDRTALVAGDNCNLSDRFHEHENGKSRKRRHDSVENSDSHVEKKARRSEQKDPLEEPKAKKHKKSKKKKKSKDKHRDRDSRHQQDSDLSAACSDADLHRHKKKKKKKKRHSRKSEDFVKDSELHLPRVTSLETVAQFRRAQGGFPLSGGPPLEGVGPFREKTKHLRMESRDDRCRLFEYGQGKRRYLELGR
Summary of the method: (§1)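 Average log2 ratios of fragment over vehicle were obtained by unpaired t-test from global-median-normalised Spectronaut label-free quantities. Proteins with ≥2 unique peptides were included. HEK293T lysate (495 µg per sample) was treated in triplicate with fragment at 200 µM or vehicle for 3 h, then with Biotin-Ahx-Ub-VS at 0.5 µM final for 1 h, and labelled DUBs were NeutrAvidin-enriched and run by diaPASEF LC-MS/MS.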

[2] = target: USP46 (UniProt P62068)
Chain of USP46 (P62068 whole entry): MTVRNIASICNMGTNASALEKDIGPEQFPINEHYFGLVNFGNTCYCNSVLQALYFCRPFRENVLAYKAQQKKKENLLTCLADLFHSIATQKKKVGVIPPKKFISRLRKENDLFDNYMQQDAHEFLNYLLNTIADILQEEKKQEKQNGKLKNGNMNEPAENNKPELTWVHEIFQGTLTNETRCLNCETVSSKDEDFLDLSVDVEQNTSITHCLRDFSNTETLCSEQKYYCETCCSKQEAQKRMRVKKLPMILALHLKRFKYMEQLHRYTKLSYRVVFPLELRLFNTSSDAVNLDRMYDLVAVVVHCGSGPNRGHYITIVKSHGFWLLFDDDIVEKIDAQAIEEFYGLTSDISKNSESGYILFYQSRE
Summary of the method: as §1

[3] = target: T2, USP47 (UniProt Q96K76)
T2 sequence (whole entry): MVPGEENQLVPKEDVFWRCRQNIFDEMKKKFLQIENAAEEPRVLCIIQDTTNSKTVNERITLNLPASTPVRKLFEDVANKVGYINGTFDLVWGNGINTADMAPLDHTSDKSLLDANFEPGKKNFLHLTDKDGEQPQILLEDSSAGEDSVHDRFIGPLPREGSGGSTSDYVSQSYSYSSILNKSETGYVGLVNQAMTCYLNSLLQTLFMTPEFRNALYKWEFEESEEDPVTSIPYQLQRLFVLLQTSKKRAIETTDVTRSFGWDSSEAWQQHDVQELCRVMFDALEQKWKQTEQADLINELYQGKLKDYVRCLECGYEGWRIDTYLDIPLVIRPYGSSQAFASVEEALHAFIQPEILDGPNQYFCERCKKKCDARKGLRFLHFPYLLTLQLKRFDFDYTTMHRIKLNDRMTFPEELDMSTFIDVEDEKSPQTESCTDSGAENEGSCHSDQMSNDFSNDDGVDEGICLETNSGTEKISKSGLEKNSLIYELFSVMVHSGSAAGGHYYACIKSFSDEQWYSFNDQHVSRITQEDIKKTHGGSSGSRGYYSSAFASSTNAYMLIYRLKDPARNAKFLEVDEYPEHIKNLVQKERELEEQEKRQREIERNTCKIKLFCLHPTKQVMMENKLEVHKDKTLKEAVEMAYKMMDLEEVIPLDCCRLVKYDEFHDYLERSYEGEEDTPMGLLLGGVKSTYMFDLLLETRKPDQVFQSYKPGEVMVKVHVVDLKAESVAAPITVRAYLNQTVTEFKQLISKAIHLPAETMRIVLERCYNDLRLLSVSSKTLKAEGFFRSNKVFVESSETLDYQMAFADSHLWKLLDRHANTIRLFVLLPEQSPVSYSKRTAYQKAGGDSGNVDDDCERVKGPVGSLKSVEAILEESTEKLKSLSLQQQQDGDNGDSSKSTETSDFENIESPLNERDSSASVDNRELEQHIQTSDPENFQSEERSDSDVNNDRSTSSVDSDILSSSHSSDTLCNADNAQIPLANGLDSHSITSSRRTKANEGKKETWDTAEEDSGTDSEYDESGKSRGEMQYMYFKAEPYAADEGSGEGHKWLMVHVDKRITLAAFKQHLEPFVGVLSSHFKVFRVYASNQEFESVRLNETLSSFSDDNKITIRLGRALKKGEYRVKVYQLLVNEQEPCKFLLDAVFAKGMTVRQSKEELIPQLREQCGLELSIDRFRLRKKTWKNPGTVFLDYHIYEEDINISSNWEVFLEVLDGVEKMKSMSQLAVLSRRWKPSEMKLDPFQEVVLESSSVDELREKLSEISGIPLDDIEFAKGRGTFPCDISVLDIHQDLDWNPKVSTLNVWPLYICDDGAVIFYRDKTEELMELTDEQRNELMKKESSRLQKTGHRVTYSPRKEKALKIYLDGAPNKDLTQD
Summary of the method: as §1

[4] = target: T3, USP48 (UniProt Q86UV5)
T3 sequence (whole entry): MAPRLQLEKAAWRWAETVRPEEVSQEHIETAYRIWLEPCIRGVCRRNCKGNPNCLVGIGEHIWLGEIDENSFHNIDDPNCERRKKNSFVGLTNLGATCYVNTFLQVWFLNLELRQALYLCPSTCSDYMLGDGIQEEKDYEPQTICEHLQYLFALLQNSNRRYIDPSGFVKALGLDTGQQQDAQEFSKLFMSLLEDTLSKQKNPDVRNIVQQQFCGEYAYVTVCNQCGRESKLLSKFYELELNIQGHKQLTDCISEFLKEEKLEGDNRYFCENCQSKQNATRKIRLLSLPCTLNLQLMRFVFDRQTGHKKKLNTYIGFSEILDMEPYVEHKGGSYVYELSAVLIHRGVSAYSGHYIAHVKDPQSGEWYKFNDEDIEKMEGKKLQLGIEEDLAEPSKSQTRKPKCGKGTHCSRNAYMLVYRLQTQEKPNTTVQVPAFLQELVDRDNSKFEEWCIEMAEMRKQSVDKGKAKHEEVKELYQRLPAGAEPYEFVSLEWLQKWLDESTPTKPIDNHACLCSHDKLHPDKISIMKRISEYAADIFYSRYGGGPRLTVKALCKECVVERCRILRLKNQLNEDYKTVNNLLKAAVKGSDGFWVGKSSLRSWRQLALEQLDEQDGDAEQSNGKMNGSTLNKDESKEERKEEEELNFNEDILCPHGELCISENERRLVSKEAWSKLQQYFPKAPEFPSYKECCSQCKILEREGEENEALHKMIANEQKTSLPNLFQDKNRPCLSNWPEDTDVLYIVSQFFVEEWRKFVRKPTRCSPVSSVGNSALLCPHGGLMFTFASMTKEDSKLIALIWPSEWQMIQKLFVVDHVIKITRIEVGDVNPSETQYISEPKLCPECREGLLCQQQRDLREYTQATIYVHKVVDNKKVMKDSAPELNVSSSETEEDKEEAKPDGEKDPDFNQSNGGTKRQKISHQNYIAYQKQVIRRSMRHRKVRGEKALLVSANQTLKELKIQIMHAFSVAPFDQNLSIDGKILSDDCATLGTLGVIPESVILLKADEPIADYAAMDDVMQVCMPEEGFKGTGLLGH
Summary of the method: as §1

[5] = target: T4, USP5 (UniProt P45974)
T4 sequence (whole entry): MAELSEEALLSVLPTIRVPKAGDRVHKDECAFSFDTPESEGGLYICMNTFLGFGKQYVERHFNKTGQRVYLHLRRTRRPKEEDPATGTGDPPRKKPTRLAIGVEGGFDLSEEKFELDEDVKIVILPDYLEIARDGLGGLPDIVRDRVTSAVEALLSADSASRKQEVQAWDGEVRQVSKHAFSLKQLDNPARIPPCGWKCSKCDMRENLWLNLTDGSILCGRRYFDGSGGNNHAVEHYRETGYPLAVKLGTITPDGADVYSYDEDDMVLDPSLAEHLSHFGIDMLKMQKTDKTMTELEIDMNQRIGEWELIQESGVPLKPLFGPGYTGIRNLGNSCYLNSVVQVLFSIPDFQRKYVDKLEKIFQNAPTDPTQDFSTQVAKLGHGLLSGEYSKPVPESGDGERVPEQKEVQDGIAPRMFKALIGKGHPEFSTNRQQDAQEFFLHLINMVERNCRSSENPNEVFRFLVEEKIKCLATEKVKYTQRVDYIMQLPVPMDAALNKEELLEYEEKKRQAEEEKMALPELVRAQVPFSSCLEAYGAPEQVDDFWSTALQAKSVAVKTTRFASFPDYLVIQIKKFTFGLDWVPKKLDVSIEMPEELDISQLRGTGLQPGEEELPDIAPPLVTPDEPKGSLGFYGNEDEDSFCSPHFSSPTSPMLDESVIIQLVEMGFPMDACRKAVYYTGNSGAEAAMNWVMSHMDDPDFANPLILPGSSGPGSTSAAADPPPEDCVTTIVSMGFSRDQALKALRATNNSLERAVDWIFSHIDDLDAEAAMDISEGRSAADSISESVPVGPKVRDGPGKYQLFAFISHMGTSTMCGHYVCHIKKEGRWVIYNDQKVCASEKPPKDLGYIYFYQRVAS
Summary of the method: as §1

[6] = target: USP54 (UniProt Q70EL1)
Chain of USP54 (Q70EL1 whole entry): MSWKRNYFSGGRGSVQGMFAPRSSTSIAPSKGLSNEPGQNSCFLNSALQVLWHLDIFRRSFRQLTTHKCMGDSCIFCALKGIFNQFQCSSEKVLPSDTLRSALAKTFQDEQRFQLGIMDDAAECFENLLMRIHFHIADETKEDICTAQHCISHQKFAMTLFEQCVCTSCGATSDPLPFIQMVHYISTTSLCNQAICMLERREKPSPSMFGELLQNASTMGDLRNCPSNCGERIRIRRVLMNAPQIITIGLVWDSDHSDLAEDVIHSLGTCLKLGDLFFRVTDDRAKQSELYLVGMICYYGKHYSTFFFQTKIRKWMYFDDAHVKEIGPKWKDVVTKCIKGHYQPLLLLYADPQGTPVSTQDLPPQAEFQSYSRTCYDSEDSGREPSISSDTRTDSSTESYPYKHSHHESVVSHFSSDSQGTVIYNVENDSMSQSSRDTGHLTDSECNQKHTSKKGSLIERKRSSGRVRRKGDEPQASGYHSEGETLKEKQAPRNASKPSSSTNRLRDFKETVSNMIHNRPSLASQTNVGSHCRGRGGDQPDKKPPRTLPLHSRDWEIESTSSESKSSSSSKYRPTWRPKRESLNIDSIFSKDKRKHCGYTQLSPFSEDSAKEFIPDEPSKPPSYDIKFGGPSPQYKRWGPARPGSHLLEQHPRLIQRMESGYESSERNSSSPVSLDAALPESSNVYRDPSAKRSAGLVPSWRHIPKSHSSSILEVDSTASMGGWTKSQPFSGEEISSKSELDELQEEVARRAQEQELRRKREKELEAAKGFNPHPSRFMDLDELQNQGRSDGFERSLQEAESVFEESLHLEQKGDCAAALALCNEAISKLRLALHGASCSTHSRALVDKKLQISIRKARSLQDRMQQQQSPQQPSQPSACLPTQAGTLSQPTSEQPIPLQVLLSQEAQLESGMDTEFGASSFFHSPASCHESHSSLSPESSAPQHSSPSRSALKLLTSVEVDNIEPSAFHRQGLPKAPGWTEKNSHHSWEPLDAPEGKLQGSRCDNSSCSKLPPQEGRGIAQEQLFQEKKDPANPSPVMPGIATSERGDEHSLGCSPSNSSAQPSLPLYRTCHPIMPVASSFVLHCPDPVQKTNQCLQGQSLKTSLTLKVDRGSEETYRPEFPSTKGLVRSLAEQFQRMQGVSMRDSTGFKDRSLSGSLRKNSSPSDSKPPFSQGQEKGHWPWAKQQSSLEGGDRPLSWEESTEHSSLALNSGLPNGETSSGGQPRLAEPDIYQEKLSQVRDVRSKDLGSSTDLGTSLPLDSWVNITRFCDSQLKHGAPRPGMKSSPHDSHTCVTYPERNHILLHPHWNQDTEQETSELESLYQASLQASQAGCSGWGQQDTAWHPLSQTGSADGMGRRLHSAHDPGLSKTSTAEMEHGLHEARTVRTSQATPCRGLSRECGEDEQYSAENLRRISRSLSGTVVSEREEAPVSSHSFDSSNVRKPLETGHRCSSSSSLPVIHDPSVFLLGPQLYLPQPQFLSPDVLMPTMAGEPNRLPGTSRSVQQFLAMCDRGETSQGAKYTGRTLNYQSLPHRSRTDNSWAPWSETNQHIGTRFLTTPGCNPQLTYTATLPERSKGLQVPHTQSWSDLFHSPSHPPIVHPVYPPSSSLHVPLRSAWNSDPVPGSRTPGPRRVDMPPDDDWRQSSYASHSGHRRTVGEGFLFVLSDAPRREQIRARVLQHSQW
Summary of the method: as §1

[7] = target: USP7 (UniProt Q93009)
Chain of USP7 (Q93009 whole entry, looked up): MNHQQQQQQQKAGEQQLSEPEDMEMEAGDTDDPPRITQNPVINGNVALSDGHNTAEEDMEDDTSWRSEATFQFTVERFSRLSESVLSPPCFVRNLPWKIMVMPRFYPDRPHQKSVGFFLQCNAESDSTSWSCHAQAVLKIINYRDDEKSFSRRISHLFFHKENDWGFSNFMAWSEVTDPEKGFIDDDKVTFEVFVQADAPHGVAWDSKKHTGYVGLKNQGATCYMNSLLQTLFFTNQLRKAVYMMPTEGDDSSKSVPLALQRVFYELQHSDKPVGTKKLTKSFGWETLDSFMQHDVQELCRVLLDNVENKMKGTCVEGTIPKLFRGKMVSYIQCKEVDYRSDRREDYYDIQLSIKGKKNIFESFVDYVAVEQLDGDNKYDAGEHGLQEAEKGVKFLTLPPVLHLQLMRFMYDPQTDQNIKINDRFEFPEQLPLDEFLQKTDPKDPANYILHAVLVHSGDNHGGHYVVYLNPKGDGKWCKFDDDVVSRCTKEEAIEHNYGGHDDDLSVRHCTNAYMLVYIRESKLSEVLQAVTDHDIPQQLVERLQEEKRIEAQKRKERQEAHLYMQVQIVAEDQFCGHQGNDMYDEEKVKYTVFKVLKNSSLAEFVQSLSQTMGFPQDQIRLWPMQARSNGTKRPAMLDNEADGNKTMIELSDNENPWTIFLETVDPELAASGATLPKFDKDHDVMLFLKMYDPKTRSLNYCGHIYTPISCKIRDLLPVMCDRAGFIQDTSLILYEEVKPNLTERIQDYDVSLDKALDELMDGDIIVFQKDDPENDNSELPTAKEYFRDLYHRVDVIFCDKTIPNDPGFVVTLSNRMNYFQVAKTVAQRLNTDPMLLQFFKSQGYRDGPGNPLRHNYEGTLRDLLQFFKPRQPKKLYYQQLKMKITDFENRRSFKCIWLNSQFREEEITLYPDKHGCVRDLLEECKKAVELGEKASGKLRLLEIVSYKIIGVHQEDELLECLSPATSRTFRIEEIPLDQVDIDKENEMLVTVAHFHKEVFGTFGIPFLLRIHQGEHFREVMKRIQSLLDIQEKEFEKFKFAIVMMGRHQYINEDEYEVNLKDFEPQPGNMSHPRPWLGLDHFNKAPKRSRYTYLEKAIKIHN
Summary of the method: as §1

[8] = target: T5, USP8 (UniProt P40818)
T5 sequence (whole entry): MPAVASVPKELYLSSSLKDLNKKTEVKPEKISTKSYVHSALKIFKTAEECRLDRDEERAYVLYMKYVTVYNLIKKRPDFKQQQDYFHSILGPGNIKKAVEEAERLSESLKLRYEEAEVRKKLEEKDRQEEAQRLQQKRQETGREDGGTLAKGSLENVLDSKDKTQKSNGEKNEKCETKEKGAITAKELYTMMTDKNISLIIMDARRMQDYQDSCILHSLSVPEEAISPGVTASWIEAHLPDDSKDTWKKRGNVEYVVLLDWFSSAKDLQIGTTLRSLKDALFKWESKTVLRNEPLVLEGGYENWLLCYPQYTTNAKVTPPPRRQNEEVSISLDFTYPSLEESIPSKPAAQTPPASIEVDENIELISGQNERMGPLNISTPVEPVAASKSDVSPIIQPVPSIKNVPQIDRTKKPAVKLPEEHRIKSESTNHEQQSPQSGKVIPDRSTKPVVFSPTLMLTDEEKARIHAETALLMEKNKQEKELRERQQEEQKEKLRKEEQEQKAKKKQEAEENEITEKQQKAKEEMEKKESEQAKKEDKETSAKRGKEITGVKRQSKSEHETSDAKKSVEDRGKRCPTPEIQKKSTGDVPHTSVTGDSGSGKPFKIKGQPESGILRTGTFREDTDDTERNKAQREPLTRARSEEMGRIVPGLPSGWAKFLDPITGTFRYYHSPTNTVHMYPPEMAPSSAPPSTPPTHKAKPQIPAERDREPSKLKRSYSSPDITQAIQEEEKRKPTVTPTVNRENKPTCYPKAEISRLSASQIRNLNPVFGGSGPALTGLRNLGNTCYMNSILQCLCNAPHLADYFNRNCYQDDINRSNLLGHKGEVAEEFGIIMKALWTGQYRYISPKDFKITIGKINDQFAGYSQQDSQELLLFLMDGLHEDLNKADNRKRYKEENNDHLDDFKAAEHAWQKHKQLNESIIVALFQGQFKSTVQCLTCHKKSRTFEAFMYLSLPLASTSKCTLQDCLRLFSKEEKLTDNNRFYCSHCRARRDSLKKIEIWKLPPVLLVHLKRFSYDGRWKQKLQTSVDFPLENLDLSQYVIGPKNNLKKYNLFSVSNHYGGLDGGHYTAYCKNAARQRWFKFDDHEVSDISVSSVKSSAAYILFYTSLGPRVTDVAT
Summary of the method: as §1

[9] = target: USP9X (UniProt Q93008)
Summary of the method: as §1

[10] = target: UniProt O00487
Chain of UniProt O00487 (O00487 whole entry): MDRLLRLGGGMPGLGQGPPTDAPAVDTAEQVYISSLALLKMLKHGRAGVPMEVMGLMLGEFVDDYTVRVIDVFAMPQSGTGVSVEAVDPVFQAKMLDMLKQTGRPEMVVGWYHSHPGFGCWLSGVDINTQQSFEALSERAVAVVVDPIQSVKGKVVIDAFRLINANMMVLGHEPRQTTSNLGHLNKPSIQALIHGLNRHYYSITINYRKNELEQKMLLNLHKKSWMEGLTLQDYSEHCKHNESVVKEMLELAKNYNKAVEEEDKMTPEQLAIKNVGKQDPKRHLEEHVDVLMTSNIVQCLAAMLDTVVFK
Summary of the method: as §1

Measured: log2 ratio of Biotin-Ahx-Ub-VS probe labelling

CN(CCc1ncc(Br)cn1)C(=O)CCl.Cl
inactive: [1] 0.325 | [2] -0.136 | [3] -0.331 | [4] -0.46 | [5] 0.24 | [6] 0.619 | [7] -0.266 | [8] -0.602 | [9] -0.319 | [10] -0.0172
